# Compounds with a hit are over-represented: about 3.3% of the library has one in this group of screens.
# GAA850 FXN act – increases GAA850 frataxin promoter reporter activity; activation, % at 6 µM; AID 540364; hit rate 0.56% among 360,000; HEK293 lucGAA850 FXN promoter luciferase reporter, 24 h; percent of 10 µM SAHA response;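 active means activation above the average of all compounds screened plus 3 SD, cutoff fixed separately per campaign, cut at about 7.5% in these data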;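 further: 0% = DMSO wells and 100% = 10 µM SAHA wells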
# esBAF inh – SWI/SNF esBAF complex inhibition; mouse ES cells, Bmi1-luciferase knock-in reporter, 24 h; 100% = twice the neutral-well signal; reporter increase, % at 12.5 µM; hit rate 2% among 350,000; AID 602393; in the data active means activation above about 40%; inconclusive means no clear call, values can overlap the other calls;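 further: 0% = median of the plate's neutral control wells and 100% = double that signal; a rise in the Bmi1 reporter signal indicates esBAF inhibition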
# MITF TRPM1 HTS – increases MITF-driven TRPM1 promoter luciferase signal | hit rate 0.75% among 300,000 | activation, % at 12.5 µM | SK-MEL-5 TRPM1-promoter luciferase, 24 h; % of positive control, neutral wells = 0;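 active means mean activation of at least 80% with every replicate also reaching 80%; inconclusive means mean reaches 80% but some replicate falls short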;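 further: 0% = neutral control wells and 100% = parthenolide positive control wells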
# Wnt act – Wnt/beta-catenin pathway activation | Wnt/beta-catenin reporter cell assay, activator, plate reader | activation, % at 9.35 µM | hit rate 1.2% among 300,000 | AID 743398; in the data active means activation above about 30%, passing the limit was not always enough; inconclusive means no clear call, values can overlap the other calls;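 further: 0% = neutral control wells and 100% = positive control wells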
# C2C12 statin – suppression of simvastatin myotoxicity | C2C12 myotubes + simvastatin, ATP luminescence, 48 h; scaled: DMSO 0, geranylgeraniol control 100 | rescue of ATP level, % at 7.49 µM | hit rate 0.78% among 330,000 | AID 602340;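 active means mean ATP rescue above about 67%, or every replicate alone reaching that limit, limit read from the data, passing the limit was not always enough; inconclusive means no clear call, values can overlap the other calls; inactive means mean under the limit and some replicate under it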;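 further: myotubes were challenged with 10 µM simvastatin during compound exposure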
# The depositor's hits bear a star; ? = inconclusive; . = no result given; ! = a repeat was not active.
SMILES,GAA850 FXN act,esBAF inh,MITF TRPM1 HTS,Wnt act,C2C12 statin
COc1cc2c3c(c1)C1(C(=O)N3C(C)(C)C=C2C)C(C#N)=C(N)Oc2cc(C)oc(=O)c21 (configuration not stated),0.1,2.1,-5.1,0.0,113.9*
O=C(NCc1ccc(Cl)cc1Cl)Nc1ccccc1,5.6,.,66.4,46.3*,.
COc1ccc(-c2nc3n(c2C)Cc2ccccc2-3)cc1,3.4,.,.,46.2*,.
COc1ccc(CN(C)C[C@@H]2OCCCC[C@H](C)Oc3ccc(N(C)C)cc3C(=O)N([C@H](C)CO)C[C@H]2C)cc1,.,-0.4,.,.,4.7
C[C@H](CO)N1C[C@H](C)[C@@H](CN(C)S(=O)(=O)c2cn(C)cn2)Oc2cc(C3=CCCCC3)ccc2S1(=O)=O,.,4.4,.,.,-9.2
CCc1nnc(NC(=O)CSc2ccc(-c3nc4ccccc4[nH]3)cn2)s1,5.7,?,87.1*,.,-27.3
O=C(c1ccc(Cl)cc1)c1coc2ccc(O)cc12,1.0,9.4,86.6*,.,4.7
Fc1cccc(/C=N/Nc2nc3ccccc3[nH]2)c1,.,.,.,12.2,.
CCOC(=O)c1cc(=O)n(Cc2ccccc2C)c2ccccc12,4.1,4.1,-2.5,-1.8,103.0*
CO[C@@H]1CN(C)C(=O)c2ccc(NC(=O)c3ccc(F)cc3)cc2OC[C@@H](C)N(C(C)=O)C[C@H]1C,.,-2.2,.,.,-2.5
O=C(Nc1ncc([N+](=O)[O-])s1)c1cccc([N+](=O)[O-])c1,3.9,-58.0,-5.0,37.6*,-116.4
C[C@]12C[C@H](O)[C@@H]3c4ccc(O)cc4CCC3[C@@H]1CCC2=O (some centres not stated),0.3,-0.9,10.5,-0.5,3.1
COCCNc1oc(-c2ccc(C)cc2)nc1C#N,7.5,65.3*,66.0,.,26.1
N#C[C@H]1[C@@H](c2ccc(-c3ccc(F)cc3)cc2)[C@H](CO)N1C(=O)Cc1ccccc1,.,3.4,.,.,-24.7
CNC[C@@H]1OCCCC[C@H](C)Oc2ccc(NC(=O)c3ccccc3)cc2C(=O)N([C@H](C)CO)C[C@H]1C,.,-4.5,.,.,-1.7
CC(C)COc1ccc(C(=O)Nc2ncn[nH]2)cc1,2.2,44.8*,19.6,6.5,-21.8
COc1cc(CNn2nnnc2N)ccc1OCC(=O)NC(C)(C)C,0.9,-13.9,12.3,.,7.7
COc1ccc(S(=O)(=O)Nc2ccc3c(c2)C(=O)N([C@@H](C)CO)C[C@@H](C)[C@@H](CN(C)C(=O)Nc2cccc4ccccc24)O3)cc1,.,1.3,.,.,35.4
CNc1ccc(/C=C2\COc3ccccc3C2=O)cc1[N+](=O)[O-],0.2,49.3*,30.6,.,2.8
Cc1noc(C)c1S(=O)(=O)N(C)C[C@H]1Oc2ccc(NS(=O)(=O)c3cn(C)cn3)cc2CC(=O)N([C@H](C)CO)C[C@@H]1C,.,-4.9,.,.,-14.6
O=C(Nc1cccnc1Cl)c1cc(-c2ccco2)on1,4.2,45.7*,.,58.5*,-2.9
Cc1cc2oc(=O)cc(CN(C)Cc3ccccc3)c2cc1C,.,48.4*,.,7.6,-3.3
Cc1ccc(S(=O)(=O)N[C@H]2CC[C@@H](CC(=O)NCCN3CCCCC3)O[C@H]2CO)cc1,.,4.9,.,.,-2.0
CC1CCC(NC(=O)c2ccc(Br)o2)CC1 (configuration not stated),1.8,13.3,.,1.3,2.6
Cc1ccc(CNC(=O)Nc2ccccc2)cc1,1.2,46.3*,?,21.2,9.1
SMILES,GAA850 FXN act,esBAF inh,MITF TRPM1 HTS,Wnt act,C2C12 statin
O=C(N[C@@H](Cc1ccccc1)C(=O)NC1CCCCCC1)c1ccco1,2.0,45.4*,?,.,1.1
CCC(C)(C)NC(=S)Nc1ccc(-c2nc3ccc(C)cc3s2)cc1,2.5,.,31.4,6.3,.
O=C(NC(=S)Nc1ccccc1N1CCCCC1)c1ccco1,2.8,-4.1,0.6,-1.9,-7.8
Cc1cc(C)c(C#N)c(SCC(=O)Nc2cc(C)on2)n1,3.3,82.1*,?,1.9,2.8
COc1cc(C)ccc1OCCOc1ccccc1Cl,4.0,76.7*,90.3*,.,0.4
COCc1nnc(NC(=O)c2ccco2)s1,0.2,45.0*,.,.,0.6
COc1cccc(-c2cc(C(=O)NCc3cccs3)no2)c1,3.3,71.7*,134.2*,2.9,12.1
COc1ccc(NC(=O)N2C[C@@H](O)COC[C@@H]3O[C@@H](CC(=O)N4CCCCC4)CC[C@H]32)cc1,.,-1.9,.,.,-4.7
COc1ccc2cc(C3=CC(=O)CC(C)(C)C3=O)ccc2c1,4.0,123.9*,.,0.5,-13.6
COc1cccc(/C=C/C(=C2\C(=O)N(c3ccccc3)N=C2C)c2ccc(Br)cc2)c1OC,-2.3,-8.4,.,33.1*,-0.8
CCC(=O)N1CCc2nc(-c3ccccc3)sc2C1,6.4,46.3*,84.0*,13.2,2.0
CCCNC(=O)[C@H]1[C@H](CO)[C@H]2Cn3c(cccc3=O)[C@@H]1N2S(=O)(=O)c1ccccc1F,.,-5.5,.,.,-1.7
CCC(=O)N(C)C[C@H]1Oc2cc(C#CC3CCCC3)ccc2S(=O)(=O)N([C@@H](C)CO)C[C@H]1C,.,0.0,.,.,-9.6
CCCCCn1cnc2sc(CC)cc2c1=O,3.0,.,69.2,21.9,.
CC(C)c1ccc(CNc2nc3nc4c(c(=O)n3[nH]2)CCC4)cc1,1.6,-1.0,-4.9,-1.1,111.3*
CSc1ccccc1OCc1cc(C(=O)N2CCSCC2)no1,7.1,69.5*,133.5*,26.5,-1.0
O=C(NNC(=O)c1ccncc1)Nc1ccccc1,0.3,-6.0,4.2,-2.6,-28.4
COc1cccc(NC(=S)N/N=C2\CC3CCC2(C)C3(C)C)c1 (configuration not stated),4.3,53.6*,24.9,4.2,-13.2
CCCCn1nc2cc(C(=O)NCCc3cccs3)ccc2c1OCC,0.7,41.4*,33.6,3.3,-35.4
C[C@@H]1CCCCO[C@@H](CN(C)Cc2ccc(C(=O)O)cc2)[C@H](C)CN([C@H](C)CO)C(=O)c2cc(NC(=O)c3ccccc3)ccc2O1,.,-2.9,.,.,.
Cc1nc(SCc2ccc(OCCC(C)C)cc2)n[nH]1,5.4,45.1*,15.5,16.2,-1.7
Cc1cc(C)c2nc(NC(=O)c3ccco3)sc2c1,0.6,-32.8,22.1,23.6,4.8
O=C(NCc1cccs1)c1cc(-c2ccccc2)on1,2.9,39.6,99.3*,.,-4.5
O=C(Nc1nc(-c2cccc(Br)c2)cs1)Oc1ccccc1,3.8,45.4*,47.9,12.7,4.6
CC(=O)c1cccc(OCc2cc(C(=O)N3CCSCC3)no2)c1,1.4,.,68.9,?,.

# Screening data deposited in PubChem BioAssay by several laboratories.
